ChEMBL document CHEMBL3988442, “University of Dundee, Small-Polar-MMV Screening Library” (2021)
For some assays here: Measured potencies and affinities stand elsewhere.

Assays:
Parameters in all cases: scale not given: direction of the effect not stated beside the values
[1] = target: Protein translocase subunit SecA (Escherichia coli (strain K12)) (UniProt P10408); experiment: Assay to Identify E. coli SecA ATPase Inhibitors; type: functional; details: 30 µM
[2] = target: T1, Ubiquitin-activating enzyme e1, putative (Leishmania donovani (strain BPK282A1)) (UniProt E9BSI1); experiment: Leishmania donovani Ubiquitin Activating Enzyme (LdE1); type: functional; details: 30 µM
T1 sequence (whole entry): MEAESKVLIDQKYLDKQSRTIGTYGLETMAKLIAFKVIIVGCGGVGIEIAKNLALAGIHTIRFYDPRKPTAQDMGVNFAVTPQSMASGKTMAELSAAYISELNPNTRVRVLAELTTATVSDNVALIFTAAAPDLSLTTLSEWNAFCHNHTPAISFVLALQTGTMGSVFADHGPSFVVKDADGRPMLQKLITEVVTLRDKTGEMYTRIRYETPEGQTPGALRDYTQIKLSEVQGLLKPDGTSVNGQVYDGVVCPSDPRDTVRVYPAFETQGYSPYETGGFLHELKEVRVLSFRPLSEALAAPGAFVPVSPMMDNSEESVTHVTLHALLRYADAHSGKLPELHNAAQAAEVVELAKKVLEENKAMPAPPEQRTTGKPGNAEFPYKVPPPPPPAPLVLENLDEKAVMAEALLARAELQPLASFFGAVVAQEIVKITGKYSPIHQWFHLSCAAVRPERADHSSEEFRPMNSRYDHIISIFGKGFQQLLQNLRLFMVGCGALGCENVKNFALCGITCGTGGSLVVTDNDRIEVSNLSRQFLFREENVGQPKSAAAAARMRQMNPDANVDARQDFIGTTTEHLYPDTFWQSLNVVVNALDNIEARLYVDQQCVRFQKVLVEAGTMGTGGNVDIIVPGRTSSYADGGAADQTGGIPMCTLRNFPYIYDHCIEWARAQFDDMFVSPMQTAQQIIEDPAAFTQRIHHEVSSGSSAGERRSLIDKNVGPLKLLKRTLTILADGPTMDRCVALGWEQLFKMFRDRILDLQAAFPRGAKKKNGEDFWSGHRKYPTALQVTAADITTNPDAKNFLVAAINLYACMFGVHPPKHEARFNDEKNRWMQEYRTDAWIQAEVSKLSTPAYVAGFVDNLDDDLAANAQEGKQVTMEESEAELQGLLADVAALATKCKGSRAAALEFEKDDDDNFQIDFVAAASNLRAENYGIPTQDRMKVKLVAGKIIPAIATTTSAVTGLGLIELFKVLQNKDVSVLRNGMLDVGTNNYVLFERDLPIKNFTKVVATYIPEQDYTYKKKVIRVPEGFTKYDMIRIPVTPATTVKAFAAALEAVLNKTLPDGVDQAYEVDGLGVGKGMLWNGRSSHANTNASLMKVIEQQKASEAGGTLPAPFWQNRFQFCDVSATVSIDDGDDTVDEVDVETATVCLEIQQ

[3] = target: AMP-activated protein kinase, AMPK (Homo sapiens) (UniProt P54646+O43741+P54619+Q9UGJ0+Q9Y478+Q13131+Q9UGI9); experiment: AMP-dependent Kinase enzyme assay. An in vitro enzyme assay that detects ADP turnover that is directly proportional to AMPK activity. This uses naive AMPK that is activated during the assay with MK-8722; type: functional; details: 30 µM
[4] = target: Sialic acid-binding Ig-like lectin 9 (Homo sapiens) (UniProt Q9Y336); experiment: Hs-Siglec9 ALPHAscreen SOP 20170721; details: 10 µM
Sialic acid-binding Ig-like lectin 9 (Homo sapiens), sequence (Q9Y336 whole entry): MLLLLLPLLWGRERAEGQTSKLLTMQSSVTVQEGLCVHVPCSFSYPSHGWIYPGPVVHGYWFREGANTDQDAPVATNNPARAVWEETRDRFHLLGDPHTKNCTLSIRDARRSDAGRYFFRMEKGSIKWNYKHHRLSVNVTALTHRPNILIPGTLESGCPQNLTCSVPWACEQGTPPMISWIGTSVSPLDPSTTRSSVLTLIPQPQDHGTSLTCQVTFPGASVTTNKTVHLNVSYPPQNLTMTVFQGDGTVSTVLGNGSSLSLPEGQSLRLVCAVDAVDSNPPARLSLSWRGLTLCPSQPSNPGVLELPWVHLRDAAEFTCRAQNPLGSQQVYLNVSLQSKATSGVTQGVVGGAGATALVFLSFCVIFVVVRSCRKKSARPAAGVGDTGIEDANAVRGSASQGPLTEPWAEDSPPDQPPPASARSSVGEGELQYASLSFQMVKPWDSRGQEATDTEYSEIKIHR

[5] = test system: Trypanosoma cruzi; experiment: Trypanosoma cruzi phosphomannomutase and mannose-1-phosphate guanylyltransferase assay; type: functional; details: 10 µM
[6] = target: T2, Arginase-2, mitochondrial (Homo sapiens) (UniProt P78540); experiment: in vitro enzyme assay to detect the production of urea directly proportional to the activity of Arginase II; type: functional; details: 33.3 µM; note: in the data most compounds retested in dose-response had high values
T2 sequence (whole entry): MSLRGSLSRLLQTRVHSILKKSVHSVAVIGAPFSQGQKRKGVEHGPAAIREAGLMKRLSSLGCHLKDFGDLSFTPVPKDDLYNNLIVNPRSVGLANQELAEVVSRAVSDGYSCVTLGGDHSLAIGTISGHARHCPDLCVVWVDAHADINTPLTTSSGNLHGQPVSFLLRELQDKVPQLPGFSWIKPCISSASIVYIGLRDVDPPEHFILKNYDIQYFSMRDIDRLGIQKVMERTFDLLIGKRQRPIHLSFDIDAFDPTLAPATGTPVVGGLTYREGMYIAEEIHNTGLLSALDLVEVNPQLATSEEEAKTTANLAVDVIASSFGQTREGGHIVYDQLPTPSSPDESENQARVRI

[7] = target: T3, Proteasome subunit beta (Trypanosoma cruzi) (UniProt O96673); experiment: Trypanosoma cruzi proteasome chymotrypsin-like activity (TcProtChymo) assay.; note: in the data most compounds retested in dose-response had high values; type: functional; details: 9.37 µM
T3 sequence (whole entry): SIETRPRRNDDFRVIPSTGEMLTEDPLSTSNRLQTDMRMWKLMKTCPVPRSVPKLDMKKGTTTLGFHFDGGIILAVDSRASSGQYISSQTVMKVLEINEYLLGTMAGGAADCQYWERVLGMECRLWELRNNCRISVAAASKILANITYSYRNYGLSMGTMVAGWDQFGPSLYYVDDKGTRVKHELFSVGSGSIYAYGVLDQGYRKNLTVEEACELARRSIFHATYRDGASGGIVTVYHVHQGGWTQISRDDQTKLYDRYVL

[8] = species on record: Homo sapiens; experiment: To identify inhibition of the IFN signalling (Jak-Stat) pathway via expression of an eGFP reporter gene under the control of an IFN-stimulated response element (ISRE) containing MxA promoter.; type: functional; details: 30 µM
[9] = target: T4, Tyrosyl-tRNA synthetase, putative (Trypanosoma cruzi (strain CL Brener)) (UniProt Q4DSP6); experiment: Trypanosoma cruzi tyrosyl tRNA synthetase (TcYRS) _High Tyrosine SOP; type: functional; details: 30 µM; note: in the data most compounds retested in dose-response had high values
T4 sequence (whole entry): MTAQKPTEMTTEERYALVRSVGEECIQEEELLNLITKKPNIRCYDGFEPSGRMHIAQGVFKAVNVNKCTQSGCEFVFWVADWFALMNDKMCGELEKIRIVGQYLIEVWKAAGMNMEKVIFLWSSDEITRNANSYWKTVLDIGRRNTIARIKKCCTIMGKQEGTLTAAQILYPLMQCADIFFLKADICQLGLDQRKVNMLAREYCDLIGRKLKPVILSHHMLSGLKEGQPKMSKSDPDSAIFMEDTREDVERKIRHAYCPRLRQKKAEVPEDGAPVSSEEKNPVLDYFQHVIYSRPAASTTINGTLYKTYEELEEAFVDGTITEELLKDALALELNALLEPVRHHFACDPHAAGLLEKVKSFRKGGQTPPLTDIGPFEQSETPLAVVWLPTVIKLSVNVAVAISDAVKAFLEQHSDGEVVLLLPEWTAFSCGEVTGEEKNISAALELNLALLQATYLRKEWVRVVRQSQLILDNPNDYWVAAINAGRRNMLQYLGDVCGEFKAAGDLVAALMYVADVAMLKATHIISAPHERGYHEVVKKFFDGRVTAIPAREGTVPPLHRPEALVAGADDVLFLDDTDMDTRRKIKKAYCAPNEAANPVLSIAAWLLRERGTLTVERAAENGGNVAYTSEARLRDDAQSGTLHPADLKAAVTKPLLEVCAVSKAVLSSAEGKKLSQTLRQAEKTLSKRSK

[10] = target: T4, Tyrosyl-tRNA synthetase, putative (Trypanosoma cruzi (strain CL Brener)); experiment: Trypanosoma cruzi tyrosyl tRNA synthetase (TcYRS) SOP; type: functional; details: 30 µM
[11] = target: Chromo domain-containing protein 1 (Saccharomyces cerevisiae (strain ATCC 204508 / S288c) (Baker's yeast)) (UniProt P32657); experiment: ScCHD-1 Enzyme Inhibition Assay; type: functional; details: 30 µM; note: in the data most compounds retested in dose-response had high values
Chromo domain-containing protein 1 (Saccharomyces cerevisiae (strain ATCC 204508 / S288c) (Baker's yeast)), sequence (P32657 whole entry, the tested form may be a part): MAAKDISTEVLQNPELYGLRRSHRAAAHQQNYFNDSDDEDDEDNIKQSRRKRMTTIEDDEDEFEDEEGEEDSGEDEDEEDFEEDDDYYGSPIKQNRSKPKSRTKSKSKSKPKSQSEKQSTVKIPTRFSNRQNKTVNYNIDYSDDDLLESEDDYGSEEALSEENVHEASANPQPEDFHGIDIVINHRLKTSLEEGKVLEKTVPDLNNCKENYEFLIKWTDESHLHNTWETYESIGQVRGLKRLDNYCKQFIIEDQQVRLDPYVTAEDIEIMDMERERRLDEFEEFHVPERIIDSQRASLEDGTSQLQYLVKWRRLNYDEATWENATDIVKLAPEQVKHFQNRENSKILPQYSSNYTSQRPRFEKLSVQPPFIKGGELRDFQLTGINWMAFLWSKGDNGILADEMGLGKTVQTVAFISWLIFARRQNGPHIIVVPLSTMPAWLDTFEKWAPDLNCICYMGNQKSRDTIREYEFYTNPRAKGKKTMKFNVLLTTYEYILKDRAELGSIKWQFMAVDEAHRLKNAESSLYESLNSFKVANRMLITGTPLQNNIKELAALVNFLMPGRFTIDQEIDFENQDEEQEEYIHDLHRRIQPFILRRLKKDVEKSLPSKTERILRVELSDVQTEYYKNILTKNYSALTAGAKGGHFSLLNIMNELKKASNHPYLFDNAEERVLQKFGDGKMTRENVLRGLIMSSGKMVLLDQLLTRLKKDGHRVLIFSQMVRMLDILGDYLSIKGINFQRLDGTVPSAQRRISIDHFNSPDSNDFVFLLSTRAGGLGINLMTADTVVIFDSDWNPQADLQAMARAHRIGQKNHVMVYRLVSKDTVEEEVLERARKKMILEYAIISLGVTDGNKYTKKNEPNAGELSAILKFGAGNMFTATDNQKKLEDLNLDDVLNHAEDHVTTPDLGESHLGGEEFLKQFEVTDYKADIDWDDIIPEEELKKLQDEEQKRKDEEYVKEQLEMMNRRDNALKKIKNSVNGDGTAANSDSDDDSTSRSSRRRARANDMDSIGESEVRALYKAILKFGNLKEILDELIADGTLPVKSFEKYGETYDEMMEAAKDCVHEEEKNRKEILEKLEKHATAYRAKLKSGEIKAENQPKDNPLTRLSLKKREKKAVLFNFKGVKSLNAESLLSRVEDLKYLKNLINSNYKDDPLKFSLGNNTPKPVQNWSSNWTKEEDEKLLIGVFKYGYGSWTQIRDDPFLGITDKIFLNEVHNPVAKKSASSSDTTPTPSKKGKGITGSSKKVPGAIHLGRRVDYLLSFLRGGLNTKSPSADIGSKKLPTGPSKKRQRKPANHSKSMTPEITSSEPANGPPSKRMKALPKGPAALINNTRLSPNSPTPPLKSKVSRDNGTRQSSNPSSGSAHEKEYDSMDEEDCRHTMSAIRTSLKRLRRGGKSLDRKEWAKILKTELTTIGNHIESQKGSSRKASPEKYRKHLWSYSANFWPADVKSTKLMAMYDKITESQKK

Protein translocase subunit SecA (Escherichia coli (strain K12)), sequence (P10408 whole entry): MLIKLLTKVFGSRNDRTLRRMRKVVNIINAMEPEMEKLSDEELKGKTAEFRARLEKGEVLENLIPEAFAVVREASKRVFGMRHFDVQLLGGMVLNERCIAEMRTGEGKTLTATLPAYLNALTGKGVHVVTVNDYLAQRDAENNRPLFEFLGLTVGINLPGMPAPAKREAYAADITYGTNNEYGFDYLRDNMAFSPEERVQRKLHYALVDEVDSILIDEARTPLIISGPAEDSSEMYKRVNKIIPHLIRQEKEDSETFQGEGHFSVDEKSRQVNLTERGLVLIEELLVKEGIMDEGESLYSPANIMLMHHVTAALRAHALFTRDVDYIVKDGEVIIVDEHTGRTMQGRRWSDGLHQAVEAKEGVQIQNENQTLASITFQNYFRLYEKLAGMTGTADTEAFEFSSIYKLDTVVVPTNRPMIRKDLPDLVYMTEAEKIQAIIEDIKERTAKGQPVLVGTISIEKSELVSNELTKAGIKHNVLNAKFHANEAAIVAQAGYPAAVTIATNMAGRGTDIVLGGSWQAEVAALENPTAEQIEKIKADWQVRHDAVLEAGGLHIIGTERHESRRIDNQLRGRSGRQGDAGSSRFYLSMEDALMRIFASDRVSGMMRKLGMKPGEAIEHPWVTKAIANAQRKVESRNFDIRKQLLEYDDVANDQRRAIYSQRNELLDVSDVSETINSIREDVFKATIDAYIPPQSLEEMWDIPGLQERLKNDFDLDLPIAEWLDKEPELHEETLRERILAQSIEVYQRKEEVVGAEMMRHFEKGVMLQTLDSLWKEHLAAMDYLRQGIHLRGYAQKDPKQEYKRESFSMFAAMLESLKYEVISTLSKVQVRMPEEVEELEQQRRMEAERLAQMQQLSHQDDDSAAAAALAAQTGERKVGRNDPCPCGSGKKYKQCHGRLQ

| Structure (SMILES) | Percent Effect [1] [%] | Percent Effect [2] [%] | Percent Effect [3] [%] | Percent Effect [4] [%] | Percent Effect [5] [%] | Percent Effect [6] [%] | Percent Effect [7] [%] | Percent Effect [8] [%] | Percent Effect [9] [%] | Percent Effect [10] [%] | Percent Effect [11] [%] |
| --- | --- | --- | --- | --- | --- | --- | --- | --- | --- | --- | --- |
| O=C(Cc1ccccc1F)N1C[C@@H]2COC[C@]2(COc2cccnc2)C1 | -2.71 | 8.11 | 2.48 | 0.934 | -1.66 | 10.5 | 17.5 | -1.09 | 3.24 | 12.8 | -2.39 |
| O=C(NCCNc1ncccn1)c1ccc(-c2ccco2)[nH]c1=O | -5.27 | 27 | -6.43 | 9.97 | 1.23 | -11.6 | 15.9 | 6.48 | 8.37 | 23.5 | -11.4 |
| COCC(NC(=O)c1cnn(C)c1)c1cccc(C(F)(F)F)c1 (stereo not given) | -8.86 | 0 | -3.2 | -6.41 | -4.11 | 0.455 | 7.28 | -1.62 | 0 | 0 | 0.364 |
| Cc1nc(CN2CCOC(CNc3cccnn3)C2)cs1 (stereo not given) | 0.542 | -8.11 | -13.4 | 10.4 | 3.87 | -2.81 | 20.2 | 3.75 | 14.3 | 6.17 | -6.92 |
| CCN(CC)S(=O)(=O)N1CCCC(c2ccc(C(=O)O)cc2)C1 (stereo not given) | -1.63 | -2.7 | 0.184 | 8.84 | -4.44 | -4.76 | 0.69 | -0.683 | 2.65 | 0 | -0.737 |
| Cc1oc(C)c(C(=O)NCc2cccc(NC(=O)CN(C)C)c2)c1C | -4.78 | -3.8 | -0.508 | -0.734 | 1.95 | -1.94 | 0.172 | -3.06 | 1.04 | 7.59 | 7.97 |
| O=C1CC(N(C(=O)c2ccc3[nH]c4c(c3c2)CCCC4)C2CC2)C(=O)N1 (stereo not given) | -1.37 | 27.9 | -6.86 | -8.64 | 6.33 | -3.8 | 19.7 | -7.55 | 7.39 | 24.1 | -8.05 |
| O=C(CSC1=NS(=O)(=O)c2cc(F)ccc2N1)c1ccc(Cl)cc1 | -1.43 | 0 | 2.41 | -0.28 | -5.42 | 4.52 | 6.44 | 11.1 | 4.23 | 11.5 | -7.8 |
| Cc1ccc(CC2CCCN2CC(=O)NCc2ccccn2)cc1 (stereo not given) | -7.47 | -5.26 | -11.2 | 3.27 | -1.66 | 2.37 | 8.53 | -4.78 | 7.45 | 13 | -2.14 |
| O=C([C@H]1C[C@@H]2CCN(C3CCOCC3)C[C@@H]2O1)N1CCOCC1 | 4.05 | 5.33 | -5.76 | 14.3 | -3.48 | -54.7 | 16.8 | -8.99 | 7.29 | 12.5 | -5.71 |
